Experimental data taken from PubChem BioAssay (NCATS).
Records with an inconclusive call do not appear. Calls of active or inactive are those of the source. The call rests on the fitted dose curve; in most records, active means well fitted inhibition curve with a large enough effect in the repeat runs; inconclusive means weak or mixed curves; inactive means no such curve, though single readings can be large or run the other way.

Target: Cytochrome P450 3A4 (Homo sapiens) (UniProt P08684)
Assay: Cytochrome P450 family 3 subfamily A member 4 (CYP3A4) small molecule antagonists: luciferase qHTS assay (AID 1645841); further: nearly all actives have a fitted effect of over 45% in size
Details: P450-Glo CYP3A4 enzyme assay, luciferin luminescence; series mostly up to 57.4 µM; activity change, negative = inhibition: at the top concentration
Procedure: National Center for Advancing Translational Sciences [NCATS]
Cytochrome P450 (CYP) enzymes are membrane-bound hemeproteins that play a key role in metabolism of drugs and xenobiotics. Assaying the effect of chemicals on CYP isozymes is useful to minimize the adverse drug reactions and toxicities in drug development process. Chemical compounds were tested for their effect on CYP enzyme activities by using P450-Glo (TM) screening systems (Promega Corporation, Madison, WI). These systems provide a luminescent method containing proluciferin substrates and are converted to luciferin products by CYP isozymes. The luciferin products formed are detected with a luciferin detection reagent, and the amount of light produced is proportional to CYP activity. P450-Glo (TM) CYP3A4 screening system (Catalog. No. V9910) was used to detect the compounds that interfere in CYP3A4 activity. The positive control compound used for CYP3A4 assay is ketoconazole (Sigma-Aldrich, St. Louis, MO).
Two ul of enzyme-substrate mix was dispensed into medium binding white/solid 1536-well plates (Greiner Bio-One North America Inc., Monroe, NC) using a Flying Reagent Dispenser (FRD, Aurora Discovery, San Diego, CA). Test compounds dissolved in DMSO and positive control (ketoconazole) were transferred to the assay plates at 23 nl using a Pintool station (Wako, San Diego, CA). The assay plates were incubated at room temperature for 10 min. Then 2 ul of NADPH regeneration solution was added to each well of the assay plates using an FRD and incubated at room temperature for 1 h. The reaction was stopped by adding 4 ul of detection reagent using an FRD and after 20 min incubation at room temperature, the luminescence signal was measured using a ViewLux plate reader (Perkin Elmer, Shelton, CT). Data were expressed as relative luminescence units.
Potency means the concentration at half of the fitted maximal effect.

Cytochrome P450 3A4 (Homo sapiens), sequence (P08684 whole entry, looked up): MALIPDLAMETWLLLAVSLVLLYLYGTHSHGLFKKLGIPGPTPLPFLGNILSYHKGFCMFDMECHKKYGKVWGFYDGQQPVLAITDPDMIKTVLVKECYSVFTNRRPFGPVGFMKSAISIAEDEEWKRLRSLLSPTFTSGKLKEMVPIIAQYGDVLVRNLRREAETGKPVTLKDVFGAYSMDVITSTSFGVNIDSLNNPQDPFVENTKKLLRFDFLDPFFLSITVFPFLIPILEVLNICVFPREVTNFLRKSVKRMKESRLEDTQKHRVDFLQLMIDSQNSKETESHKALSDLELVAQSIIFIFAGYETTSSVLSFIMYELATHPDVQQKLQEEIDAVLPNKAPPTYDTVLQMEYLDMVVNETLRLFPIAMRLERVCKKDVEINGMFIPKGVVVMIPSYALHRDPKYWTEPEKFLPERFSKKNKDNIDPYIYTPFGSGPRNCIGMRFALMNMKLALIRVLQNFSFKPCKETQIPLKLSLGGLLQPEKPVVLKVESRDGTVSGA

SMILES	activity change, negative = inhibition	Potency
O=C(O)c1ccccc1O	-9.17% (inactive)	–
CCCCc1ccc(C(=O)O)nc1	37.1% (inactive)	–
O=[N+]([O-])c1ccc([As](=O)(O)O)cc1	-3.17% (inactive)	–
Nc1ccc(Cl)cc1N	–	7.96 µM (active)
O=C(NCC1CCOCC1)c1cnc(Nc2ccc(Cl)cc2Cl)nc1C(F)(F)F	-16.7% (inactive)	–
O=C(O)CNC(=O)c1c(O)c2ccccc2n(Cc2ccccc2)c1=O	25.3% (inactive)	–
CCCN(CCC)c1c([N+](=O)[O-])cc(S(N)(=O)=O)cc1[N+](=O)[O-]	–	8.44 µM (active)
CC[N+]1(CCOC(=O)C(O)(c2ccccc2)c2ccccc2)CCCCC1	-5.53% (inactive)	–
CC(=O)[O][Hg][c]1ccccc1	–	7.76 µM (active)
CC(C)NCC(O)c1ccc([N+](=O)[O-])cc1 (stereo not given)	20.2% (inactive)	–
